Assay results reported in PubChem BioAssay (EPA / NIEHS).
Inconclusive results are not listed. Activity calls are given as the source filed them. The calls were made as follows: active = hit-call score of the fitted dose curve at least 0.9, where 1 is the maximum; inconclusive = response in the unintended direction; inactive = score below 0.9.

What was measured:
[1] = molecular target: human Neurotensin Receptor (NTS), NTSR1 (gene 4923) (UniProt P30989); experiment: NVS_GPCR_hNTS: NovaScreen (NVS) G Protein-Coupled Receptor Assay for human Neurotensin Receptor (NTS) (AID 2283279)
Outline: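 Radioligand displacement on human NTSR1 protein from CHO cells, cell-free, 1 h, filter-based scintillation counting. Primary screen at 25 uM in duplicate; hits rerun in concentration-response up to 50 uM.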

[2] = molecular target: human Orphanin, Opioid Related Nociceptin Receptor 1 (ORL1), OPRL1 (gene 4987) (UniProt P41146); experiment: NVS_GPCR_hORL1: NovaScreen (NVS) G Protein-Coupled Receptor Assay for human Orphanin, Opioid Related Nociceptin Receptor 1 (ORL1) (AID 2283283)
Outline: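 Filter-based radioligand displacement with receptor extracted from HEK293 cells, read 1 hour after dosing by scintillation counting. Duplicate single-point screen at 25 uM; qualifying chemicals then run in concentration-response to 50 uM, analysed relative to DMSO.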

[3] = tested on: rabbit Platelet Activating Factor Receptor (PAF), gene 100354046; experiment: NVS_GPCR_rabPAF: NovaScreen (NVS) G Protein-Coupled Receptor Assay for rabbit Platelet Activating Factor Receptor (PAF) (AID 2283287)
Experimental: NVS_GPCR_rabPAF is a biochemical, single-readout assay that uses extracted gene-proteins from Rabbit platelets in a tissue-based cell-free assay. Measurements were taken 1 hour after chemical dosing in a 48-well plate.NVS_GPCR_rabPAF is one of one assay component(s) measured or calculated from the NVS_GPCR_rabPAF assay. It is designed to make measurements of radioligand binding, a form of binding reporter, as detected with scintillation counting signals by Filter-based radiodetection technology.Data from the assay component NVS_GPCR_rabPAF was analyzed into 1 assay endpoint. This assay endpoint, NVS_GPCR_rabPAF, was analyzed in the positive analysis fitting direction relative to DMSO as the negative control and baseline of activity. Using a type of binding reporter, loss-of-signal activity can be used to understand changes in the binding as they relate to the gene PTAFR. Furthermore, this assay endpoint can be referred to as a primary readout, because the performed assay has only produced 1 assay endpoint. To generalize the intended target to other relatable targets, this assay endpoint is annotated to the gpcr intended target family, where the subfamily is rhodopsin-like receptor. […]

Chain of human Neurotensin Receptor (NTS), NTSR1 (gene 4923) (P30989 whole entry, looked up): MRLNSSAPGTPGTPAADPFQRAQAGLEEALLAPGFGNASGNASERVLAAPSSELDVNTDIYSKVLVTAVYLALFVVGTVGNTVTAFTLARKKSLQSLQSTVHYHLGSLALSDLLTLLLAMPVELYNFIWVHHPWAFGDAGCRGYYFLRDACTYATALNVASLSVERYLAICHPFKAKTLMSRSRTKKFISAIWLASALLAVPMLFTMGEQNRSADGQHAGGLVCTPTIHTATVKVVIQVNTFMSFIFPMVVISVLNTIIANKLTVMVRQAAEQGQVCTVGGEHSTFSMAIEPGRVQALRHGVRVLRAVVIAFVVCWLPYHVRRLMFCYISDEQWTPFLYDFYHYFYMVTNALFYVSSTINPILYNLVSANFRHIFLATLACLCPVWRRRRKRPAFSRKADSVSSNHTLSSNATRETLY
Chain of human Orphanin, Opioid Related Nociceptin Receptor 1 (ORL1), OPRL1 (gene 4987) (P41146 whole entry, looked up): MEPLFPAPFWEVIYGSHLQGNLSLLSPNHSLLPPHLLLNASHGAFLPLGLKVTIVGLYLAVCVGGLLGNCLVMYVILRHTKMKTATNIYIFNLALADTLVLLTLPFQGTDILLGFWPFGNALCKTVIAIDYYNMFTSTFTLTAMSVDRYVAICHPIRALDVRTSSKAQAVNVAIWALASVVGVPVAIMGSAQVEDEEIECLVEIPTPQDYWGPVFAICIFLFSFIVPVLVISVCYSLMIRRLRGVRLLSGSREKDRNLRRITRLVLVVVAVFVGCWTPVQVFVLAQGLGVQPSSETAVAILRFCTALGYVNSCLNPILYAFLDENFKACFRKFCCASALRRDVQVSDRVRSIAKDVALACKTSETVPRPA

Structure (SMILES): NC(=O)N(O)[C@@H]1C=C[C@H](Oc2cccc(Oc3ccc(F)cc3)c2)C1
- AC50 [1]: 8.13 µM (active)

Structure (SMILES): CC(C)(C)CC(C)(C)c1ccc(O)c(-n2nc3ccccc3n2)c1
- AC50 [1]: 19.4 µM (active)

Structure (SMILES): CCC(=C(c1ccc(O)cc1)c1ccc(OCCN(C)C)cc1)c1ccccc1
- outcome [2]: inactive
- AC50 [3]: 4.17 µM (active)

Structure (SMILES): CCCOc1sc(C(=O)N2CCC(c3cc(CN)ccc3F)CC2)c(C)c1Br
- AC50 [2]: 24 µM (active)
- AC50 [3]: 23.2 µM (active)
